Source: PubChem BioAssay
Sm TGR block: inhibitors of Schistosoma mansoni thioredoxin glutathione reductase. actives 3% (n = 360,000). purified TGR, DTNB reduction, TNB absorbance 405 nm. Potency, µM (series often up to 114 µM), most hits filed as inhibitors. AID 485364; further: nearly all actives have a fitted effect of over 60% in size
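TGR 20 nM + NADPH 100 uM (dispensed conc.), cpd preinc 15 min RT; start with NADPH (500 uM addition) then DTNB (15 mM addition). Kinetic TNB absorbance, 405 nm filter. Four-parameter Hill fit across titration.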
Shiga toxin inh: inhibitors of Shiga toxin in Vero cells. actives 9.2% (n = 290,000). inhibition, % at 38.7 µM. AID 2315. Vero cells, Shiga toxin protein synthesis inhibition reporter; in the data active means inhibition mostly above about 28%, no sharp cut-off; inactive means mostly below about 43%
LmPK inh: LmPK (Leishmania mexicana) enzyme inhibition; actives 0.37% (n = 290,000); Potency, µM (highest dose often 57.5 µM), usual class: inhibitors; AID 1721; purified LmPK, Kinase-Glo ATP luminescence, 1 h; Q27686
Target sequence (Q27686 whole entry, looked up): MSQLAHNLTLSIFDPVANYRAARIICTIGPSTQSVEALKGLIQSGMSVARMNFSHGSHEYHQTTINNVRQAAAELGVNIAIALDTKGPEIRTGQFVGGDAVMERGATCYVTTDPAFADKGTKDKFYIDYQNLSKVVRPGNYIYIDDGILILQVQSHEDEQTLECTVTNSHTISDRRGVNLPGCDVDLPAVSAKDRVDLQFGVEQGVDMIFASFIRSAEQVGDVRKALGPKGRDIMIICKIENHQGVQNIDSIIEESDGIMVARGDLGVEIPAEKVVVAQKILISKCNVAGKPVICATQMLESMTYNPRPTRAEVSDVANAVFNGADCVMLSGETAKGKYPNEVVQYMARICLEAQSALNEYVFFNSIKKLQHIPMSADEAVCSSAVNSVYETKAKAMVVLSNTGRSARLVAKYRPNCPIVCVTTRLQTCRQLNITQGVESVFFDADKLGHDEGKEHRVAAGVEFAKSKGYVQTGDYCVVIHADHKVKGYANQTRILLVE
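ATP generated from ADP (0.1 mM) and PEP (0.5 mM) by 0.1 nM LmPK over 1 h at room temperature (pH 7.2 imidazole buffer) was detected by coupled luciferase luminescence. Values were normalized to uninhibited and no-enzyme wells.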
CHX counter: affects cycloheximide protein synthesis inhibition readout, counter-screen; cell reporter, cycloheximide protein synthesis inhibition counterscreen; max response, %; actives 12% (n = 300,000); AID 2314; in the data active means max response mostly above about 13%, no sharp cut-off; inactive means mostly below about 14%; further: read at 38.3 µM for the half of the compounds with a filed dose
Tb PYK inh: inhibitors of Trypanosoma brucei pyruvate kinase; Q57TT1; TbPYK enzyme, Kinase-Glo Plus ATP luminescence, 45 min; Potency, µM (top dose mostly 76.8 µM), actives largely listed as inhibitors; actives 0.12% (n = 410,000); AID 624173; further: nearly all actives have a fitted effect of over 50% in size
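Assay buffer: 50 mM TEA pH 7.2, 100 mM KCl, 10 mM MgCl2, 0.05% BSA, 0.01% Tween-20. Pyruvate kinase from T. brucei plus substrate met compound, then ADP (130 uM final). Luminescence was read post 45 min RT.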
FBPA Giardia inh: Giardia lamblia aldolase inhibition; A8B2U2; AID 2451; actives 0.71% (n = 290,000); purified Giardia FBPA; Potency, µM (series often up to 59.6 µM), usual class: inhibitors; further: nearly all actives have a fitted effect of over 55% in size
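40 nM FBPA preincubated 10 min at RT with compound (up to 57.5 uM final), then substrate plus GAPDH/TPI/NAD/arsenate coupling and diaphorase/resazurin added. Fluorescence read after 20 min at RT, 525/598 nm.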
A number is an active result; 0 = inactive; ? = inconclusive; - = no result given; + = active, no number; [ ] = dose if it differs, or a comment. This excerpt belongs to a sample that is enriched for hits. Unless noted, the call rests on the fitted dose curve; in most records, active means well fitted curve in the direction sought with a large enough effect; inconclusive means small, poorly fitted or top-dose-only effect, or another doubt; inactive means no such curve, though single readings can be large; an effect the other way counts as inactive or inconclusive.

SMILES | Sm TGR block | Shiga toxin inh | LmPK inh | CHX counter | Tb PYK inh | FBPA Giardia inh
COC(=O)c1ccc(CN2C(=O)NC(Cc3c[nH]c4ccccc34)C2=O)cc1 (centres undefined) | 0 | 118 | 0 | 37 | 0 | 0
COc1cccc(-n2c(O)c(C=Nc3c(C)n(C)n(-c4ccccc4)c3=O)c(=O)[nH]c2=O)c1 | 0 | 0 | 0 | 0 | 0 | 0
COc1cccc2c3c(c(=O)[nH]c12)CCC(C)(C)O3 | 0 | 0 | 0 | 13 | 0 | 0
Cc1ccc(N2C(=O)CSC2c2ccccn2)cc1Cl (centres undefined) | 0 | 0 | 0 | 24.6 | 0 | 0
COc1ccc(-c2nnc(SCc3c(C)noc3C)o2)cc1 | 0 | 68.4 | 0 | 27.2 | 0 | 0
O=c1[nH]c(CN2CCCCC2)ccc1O | - | - | - | - | 0 | -
O=C(Nc1ccc2c(c1)oc1ccccc12)c1ccncc1 | 0 | 67 | 0 | 51 | - | 0
Cc1cccc(S(=O)(=O)NC(=O)C2(C)CCN2C(=O)C2(c3ccc(Cl)cc3)CCC2)c1 (centres undefined) | - | - | - | - | 0 | -
CC(=O)c1cc(C(=O)NC2CCCc3c2cnn3-c2cc(C)cc(C)c2)[nH]n1 (centres undefined) | 0 | 35.1 | 0 | 29.3 | 0 | -
Cc1ccc(-c2nnc(CCC(=O)NCC3C4CC5CC(C4)CC3C5)o2)s1 (centres undefined) | 0 | 103 | 0 | 52 | 0 | 0
Cc1cc(-c2nnc(CCC(=O)NCc3cccc(C(F)(F)F)c3)o2)no1 | 0 | 0 | 0 | 21 | 0 | -
Cc1cc(C)n2nc(C(=O)NCc3ccccc3)cc2n1 | 0 | 0 | 0 | 0 | 0 | 0
COc1ccccc1N1CCN(/N=C/C=C\c2ccccc2[N+](=O)[O-])CC1 | 0 | 45 | 0 | 43 | 0 | 0
Cc1ccc2c(CSc3nnc(N)s3)cc(=O)oc2c1 | 0 | 59.5 | 0 | 32.0 | 0 | 0
Cc1onc(-c2c(F)cccc2Cl)c1C(=O)OCC(=O)N(C)c1ccccc1 | - | - | - | - | 0 | -
Cn1cc([N+](=O)[O-])c(C(=O)N/N=C/c2ccccc2)n1 | 0 | 0 | 0 | 0 | 0 | 0
O=S(=O)(Nc1ccc(NS(=O)(=O)c2ccccc2)c2ccccc12)c1ccccc1 | - | - | - | - | 0 | -
O=C(Nc1cccn2ncnc12)C(F)(F)F | 0 | 0 | 0 | 0 | 0 | 0
CCN(CC)c1ccc(NC(=O)C2CCN(S(=O)(=O)c3cnc[nH]3)CC2)c(C)c1 | 0 | - | - | - | 0 | -
Cn1ccc(C(=O)N/N=C/c2ccccc2[N+](=O)[O-])n1 | 0 | 100.2 | 0 | 40.2 | 0 | 0
CC(C)c1ccc(C2OCC(C)([N+](=O)[O-])CO2)cc1 (centres undefined) | - | - | - | - | 0 | -
O=C(NCCc1csc2nc(-c3ccccc3F)nn12)c1ccco1 | 0 | - | - | - | 0 | -
O=Cc1cn(-c2ccccc2)nc1-c1ccc2c(c1)OCCO2 | 0 | 99.5 | 0 | 56.8 | 0 | 0
Cc1ccc2nc(-c3ccc(NC(=O)CN4CCN(C(=O)c5ccco5)CC4)cc3)sc2c1 | ? | 135.5 | 0 | 42.8 | 0 | 0
Cc1cc(/C=C2\SC(=S)N(C)C2=O)c(C)n1-c1cccc(O)c1 | 0 | 107 | 0 | 59 | 0 | 0
SMILES | Sm TGR block | Shiga toxin inh | LmPK inh | CHX counter | Tb PYK inh | FBPA Giardia inh
COCCn1c(-c2ccc(OC)cc2)nc2ccccc21 | 0 | 0 | 0 | 16 | 0 | 0
Cc1ccccc1CNC(=O)CN1CCSc2ccccc21 | 0 | - | - | - | 0 | -
Cc1nc(-c2ccc(C(=O)NCCO)cc2)cs1 | 0 | 0 | 0 | 37 | 0 | 0
COc1ccccc1CNc1ccnc(-c2ccccc2C(F)(F)F)n1 | - | - | - | - | - | 0
CCCc1ccc2oc(C(=O)N3CCNC(=O)C3CC(=O)OC)c(C)c2c1 (centres undefined) | 0 | 0 | 0 | 19.3 | 0 | -
Cc1ccc(SCC(CC(C)C)N2CCN(C)CCC2=O)cc1 (centres undefined) | - | 72 | - | 33 | - | 0
Cc1sc(NC(=O)c2ccco2)c(C(c2cccnc2)N2CCN(CCO)CC2)c1C (centres undefined) | 0 | 0 | 0 | 0 | 0 | 0
O=C(Nc1cccc2ccccc12)c1ccc(Br)o1 | 0 | 0 | 0 | 0 | 0 | 0
CC(C)CC(CSc1ccc(Br)cc1)N1CCN(C)CCC1=O (centres undefined) | - | 90 | - | 0 | - | 0
CCN(CC)CCNC(=O)c1ccc(NC(=O)Nc2cccc3ccccc23)cc1 | 0 | 0 | 0 | 0 | 0 | 0
COC(=O)[C@]1(C)N[C@H](CN(C)C(=O)COc2ccccc2)[C@@H]2C(=O)N(C)C(=O)[C@@H]21 | - | - | - | - | 0 | -
COc1ccc(Cl)cc1NC(=O)C/C(C)=N/NC(=O)c1ccc(O)cc1 | 0 | 68.2 | 0 | 31.1 | 0 | 0
O=C(Nc1nccs1)c1ccc(-c2ccccc2Cl)o1 | 0 | 76 | 0 | 44 | 0 | 0
O=S(=O)(Nc1cccc(-c2ccc(N3CCCC3)nn2)c1)c1ccc(F)c(C(F)(F)F)c1 | 0 | - | - | - | 0 | -
COC(=O)C1=C[C@@H](C(=O)OC)C2C3=C(C(=O)[C@@]2(CC(C)C)NC(=O)c2ccccc2)[C@H](C)n2c(=O)n(C)c(=O)n2[C@@H]3C1 (some centres undefined) | - | 0 | - | 0 | - | 0
COc1ccccc1NC(=O)Nc1ccc(-n2ccc(C(F)(F)F)n2)cc1 | 0 | 123 | 0 | 42 | 0 | 0
CC(=O)O[C@@H]1C[C@@]2(C)C(c3ccoc3)C[C@H]3O[C@]32[C@]2(C)C(=O)C(O)=C3C(C)(C)C(=O)C=C[C@]3(C)C12 (some centres undefined) | - | - | - | - | - | 0
COc1cccc(/C=C/C(=O)OCC(=O)Nc2ccc(Cl)c(S(=O)(=O)N(C)C)c2)c1 | 0 | 0 | 0 | 0 | 0 | 0
Cc1ccc(NC(=O)NC2CCCCCCC2)cc1 | 0 | 71 | 0 | 40 | 0 | -
CCOC(=O)C1CCN(C(=O)Cn2nc(C)n3c(cc4sccc43)c2=O)CC1 | 0 | - | - | - | 0 | -
CN(CCCC1CCCC1)C(=O)c1cc(COc2ccc(F)cc2F)on1 | 0 | 58 | 0 | 22 | 0 | -
Cc1ccc(S(=O)(=O)NCc2ccccc2)cc1C(=O)N1CCCC(C(F)(F)F)C1 (centres undefined) | 0 | - | - | - | 0 | -
Cc1cccc(NC(=O)c2c(C)nn(-c3ccccc3)c2Cl)c1 | - | 113 | 0 | 47 | 0 | 0
CNCCc1c[nH]c2ccc(O)cc12 | - | - | - | - | 0 | 2µM
Cc1ccc(C(=O)NCC(=O)OCc2csc(-c3ccccc3)n2)cc1 | 0 | 70 | 0 | 36 | 0 | 0
CCOC(=O)CSc1nc2c(sc3ccccc32)c(=O)n1CCO | 0 | - | - | - | 0 | -
CCCCNC(=O)CS(=O)Cc1nc(-c2ccc(C)cc2)oc1C (centres undefined) | 44.7µM | 0 | 0 | 0 | 0 | 0
CC(C)C(NC(=O)C(Cc1ccc(O)cc1)NC(=O)C(NC(=O)C(F)(F)F)C(C)C)C(=O)O (centres undefined) | - | - | - | - | - | 0
CCOc1ccccc1C1C(C(=O)N2CCCCC2)=C(C)Nc2nc3ccccc3n21 (centres undefined) | 0 | - | - | - | 0 | -
